From PubChem BioAssay (EPA / NIEHS)
Records with an inconclusive call do not appear. The source made the active and inactive calls. How the source made its calls, unless noted: active means hit-call score of the fitted dose curve at least 0.9, where 1 is the maximum; inconclusive means response in the unintended direction; inactive means score below 0.9.

Assays:
[1] = Tanguay_ZF_120hpf_SOMI_legacy: (Legacy) Oregon State University Tanguay Lab 120 Hour Post-fertilization zebrafish Assay for Somite Malformation (AID 2283647)
Procedure, shortened: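 Tropical 5D wild-type zebrafish embryos, dechorionated with pronase at 4 hpf, were placed singly at 6 hpf and statically exposed until 120 hpf at 28C in 0.64% DMSO. Somite malformation was scored present/absent by brightfield microscopy versus DMSO.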

[2] = Tanguay_ZF_120hpf_PFIN_legacy: (Legacy) Oregon State University Tanguay Lab 120 Hour Post-fertilization zebrafish Assay for Pectoral Fin Malformation (AID 2283648);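 further: each larva judged yes or no for fin defect by brightfield with dead larvae skipped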
Procedure, shortened: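 Dechorionated Tropical 5D wild-type zebrafish embryos, one per well, statically exposed from 6 to 120 hpf at 28C with 0.64% DMSO final. Pectoral fin malformation scored present/absent by brightfield at 120 hpf; not scored in dead embryos.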

[3] = Tanguay_ZF_120hpf_CFIN_legacy: (Legacy) Oregon State University Tanguay Lab 120 Hour Post-fertilization zebrafish Assay for Caudal Fin Malformation (AID 2283649)
Procedure, shortened: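 Tropical 5D wild-type embryos, dechorionated with pronase at 4 hpf, were placed singly in wells at 6 hpf and statically exposed to compound at 28C until 120 hpf (0.64% DMSO). Caudal fin malformation was scored present/absent by brightfield microscopy.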

[4] = Tanguay_ZF_120hpf_PIG_legacy: (Legacy) Oregon State University Tanguay Lab 120 Hour Post-fertilization zebrafish Assay for Pigmentation Malformation (AID 2283650)
Procedure, shortened: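 Dechorionated Tropical 5D wild-type embryos, one per well from 6 hpf, statically exposed at 28C in the dark until 120 hpf, 0.64% DMSO final. Pigmentation scored present/absent by brightfield microscopy; dead embryos not scored; fitted versus DMSO.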

[5] = Tanguay_ZF_120hpf_CIRC_legacy: (Legacy) Oregon State University Tanguay Lab 120 Hour Post-fertilization zebrafish Assay for Circulatory Malformation (AID 2283651)
Procedure, shortened: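 Read-out: presence or absence of circulatory malformation at 120 hpf, scored by brightfield microscopy, fitted in the gain-of-signal direction against DMSO baseline. Wild-type 5D larvae were exposed from 6 hpf after enzymatic chorion removal.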

[6] = Tanguay_ZF_120hpf_SWIM_legacy: (Legacy) Oregon State University Tanguay Lab 120 Hour Post-fertilization zebrafish Assay for Swim Bladder Malformation (AID 2283654);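 further: swim bladder malformation in each larva scored yes or no under brightfield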
Procedure, shortened: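 Dechorionated wild-type Tropical 5D zebrafish embryos, one per well from 6 hpf, were statically exposed at 28C until 120 hpf in 0.64% DMSO. Swim bladder malformation scored as present/absent by brightfield microscopy; not scored in dead larvae.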

[7] = Tanguay_ZF_120hpf_TRUN_legacy: (Legacy) Oregon State University Tanguay Lab 120 Hour Post-fertilization zebrafish Assay for Truncated Body (AID 2283655)
Procedure, shortened: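 Tropical 5D wild-type embryos, dechorionated with pronase at 4 hpf, were placed singly in wells at 6 hpf and statically exposed at 28C until 120 hpf, final DMSO 0.64%. Truncated body was scored present/absent by brightfield microscopy.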

[8] = Tanguay_ZF_120hpf_NC_legacy: (Legacy) Oregon State University Tanguay Lab 120 Hour Post-fertilization zebrafish Assay for Notochord and Tail Malformation (AID 2283656)
Procedure, shortened: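 Dechorionated Tropical 5D wild-type zebrafish embryos, one per well from 6 hpf, statically exposed to 120 hpf at 28C in 0.64% DMSO final. Notochord distortion scored present/absent by brightfield; dead embryos excluded.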

[9] = read-out: matrix metalloproteinase-1 (MMP1), MMP1 (gene 4312); assay: LTEA_HepaRG_MMP1: Life Technologies and Expression Analysis (LTEA) Assay for matrix metalloproteinase-1 (MMP1) using HepaRG (AID 2283658; active means hit-call score of the fitted dose curve at least 0.9, where 1 is the maximum; inactive means score below 0.9); details: mRNA level, 48 h; actives raise or lower the signal
Procedure, shortened: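 Differentiated HepaRG cells, plated 48 h then switched to serum-free induction medium, were exposed in duplicate for 48 h to eight half-log concentrations up to 100 uM in 0.5% DMSO; MMP1 mRNA measured by qRT-PCR, normalized to ACTB, GAPDH, POLR2A.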

[10] = read-out: kallikrein-3 (KLK3), KLK3 (gene 354); assay: LTEA_HepaRG_KLK3: Life Technologies and Expression Analysis (LTEA) Assay for kallikrein-3 (KLK3) using HepaRG (AID 2283652; active means hit-call score of the fitted dose curve at least 0.9, where 1 is the maximum; inactive means score below 0.9); details: mRNA level, 48 h; actives raise or lower the signal
Procedure, shortened: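 Differentiated human HepaRG cells in serum-free induction medium exposed 48 h in duplicate, eight-point half-log series from 100 uM in 0.5% DMSO. KLK3 mRNA by qRT-PCR, normalised to ACTB, GAPDH, POLR2A; bidirectional fit versus DMSO.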

SMILES | outcome [1] | outcome [2] | outcome [3] | outcome [4] | outcome [5] | outcome [6] | AC50 [7] | outcome [8] | outcome [7] | outcome [9] | outcome [10] | AC50 [8] | AC50 [2]
CCOCN(C(=O)CCl)c1c(C)cccc1CC | inactive | inactive | inactive | inactive | inactive | inactive | 47.5 µM (active) | inactive | – | – | – | – | –
N#CN | inactive | inactive | inactive | inactive | inactive | inactive | – | – | inactive | – | – | – | –
O=C1c2ccccc2C(=O)N1SC(Cl)(Cl)Cl | – | inactive | inactive | inactive | – | inactive | – | inactive | inactive | inactive | – | – | –
CNC(=O)Oc1cccc(N=CN(C)C)c1 | inactive | inactive | inactive | – | – | – | – | inactive | inactive | – | – | – | –
CC1(c2ccc(Oc3ccccc3)cc2)OC(=O)N(Nc2ccccc2)C1=O (centres undefined) | – | inactive | inactive | inactive | inactive | – | – | inactive | inactive | – | – | – | –
CN1CSC(=S)N(C)C1 | inactive | inactive | – | inactive | inactive | inactive | – | – | inactive | inactive | inactive | 6.95 µM (active) | –
O=C(O)CCCOc1ccc(Cl)cc1Cl | inactive | – | inactive | inactive | inactive | inactive | – | inactive | inactive | – | – | – | –
C#CCN1C(=O)COc2cc(F)c(N3C(=O)C4=C(CCCC4)C3=O)cc21 | inactive | inactive | inactive | inactive | inactive | inactive | – | inactive | – | – | – | – | –
CC(C)OC(=O)Nc1cccc(Cl)c1 | inactive | inactive | inactive | inactive | – | inactive | – | inactive | inactive | – | – | – | –
C[C@H]1[C@H](c2ccc(Cl)cc2)SC(=O)N1C(=O)NC1CCCCC1 | inactive | inactive | inactive | inactive | – | inactive | – | inactive | inactive | – | – | – | –
CNC(=O)CSP(=S)(OC)OC | – | inactive | inactive | – | inactive | inactive | – | inactive | – | – | – | – | –
CNC(=O)Oc1ccccc1OC(C)C | – | inactive | inactive | inactive | inactive | inactive | – | inactive | inactive | – | – | – | –
CCC(C)Nc1c([N+](=O)[O-])cc(C(C)(C)C)cc1[N+](=O)[O-] (centres undefined) | inactive | inactive | inactive | inactive | – | inactive | – | – | inactive | inactive | – | – | –
O=[N+]([O-])/N=C1\NCCN1Cc1ccc(Cl)nc1 | inactive | inactive | inactive | inactive | inactive | – | – | inactive | inactive | – | – | – | –
Clc1ccccc1-c1nnc(-c2ccccc2Cl)nn1 | – | inactive | – | inactive | inactive | inactive | – | inactive | inactive | – | – | – | –
CCC(C)(NC(=O)c1cc(Cl)c(C)c(Cl)c1)C(=O)CCl (centres undefined) | – | inactive | inactive | – | inactive | inactive | – | inactive | inactive | – | – | – | –
CNC(=O)/C=C(\C)OP(=O)(OC)OC | inactive | inactive | – | inactive | inactive | inactive | – | inactive | inactive | – | – | – | –
O=C(Nc1ccccc1)Nc1cnns1 | inactive | inactive | inactive | inactive | inactive | – | – | inactive | inactive | – | – | – | –
COc1nn(CSP(=S)(OC)OC)c(=O)s1 | inactive | inactive | inactive | inactive | – | inactive | – | inactive | inactive | – | – | – | –
CC1(C)C(C=C(Cl)Cl)C1C(=O)OC(C#N)c1ccc(F)c(Oc2ccccc2)c1 (centres undefined) | – | inactive | inactive | inactive | inactive | inactive | – | – | inactive | inactive | inactive | – | –
COP(=S)(OC)Oc1ccc(SC)c(C)c1 | – | inactive | inactive | inactive | inactive | inactive | – | inactive | inactive | – | – | – | –
CC(C)(C)C(O)/C(=C\c1ccc(Cl)cc1Cl)n1cncn1 (centres undefined) | inactive | – | – | inactive | inactive | inactive | – | – | inactive | – | – | – | 42.5 µM (active)
CCc1ccc(C(=O)NN(C(=O)c2cc(C)cc(C)c2)C(C)(C)C)cc1 | – | inactive | inactive | inactive | – | inactive | – | inactive | inactive | – | – | – | –
CCN(CC)C(=O)SCc1ccc(Cl)cc1 | inactive | inactive | inactive | inactive | inactive | inactive | – | inactive | – | – | – | – | –
O=C(O)COc1ccc(Cl)cc1Cl | – | inactive | inactive | inactive | inactive | – | – | inactive | inactive | – | – | – | –
